# From PubChem BioAssay
# Calls of active or inactive are those of the source. Cut-off read from the data, not from the text of the source: active = inhibition above about 42%; inactive = the rest.
# Molecular target: Nuclear receptor subfamily 5 group A member 2 (Homo sapiens) (UniProt O00482)
# Assay: NR5A2 activity suppression in reporter cells – cell-based, luminescence, confirmation (AID 651613);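 note: HEK293T cells co-transfected with LRH-1 and StAR promoter luciferase reporter; 0% = vehicle wells and 100% = parental cells lacking receptor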
# Settings: cell-based LRH-1 luciferase reporter, inverse agonism; at 3.6 µM; hits give high values
# Sequence of Nuclear receptor subfamily 5 group A member 2 (Homo sapiens) (O00482 whole entry, looked up): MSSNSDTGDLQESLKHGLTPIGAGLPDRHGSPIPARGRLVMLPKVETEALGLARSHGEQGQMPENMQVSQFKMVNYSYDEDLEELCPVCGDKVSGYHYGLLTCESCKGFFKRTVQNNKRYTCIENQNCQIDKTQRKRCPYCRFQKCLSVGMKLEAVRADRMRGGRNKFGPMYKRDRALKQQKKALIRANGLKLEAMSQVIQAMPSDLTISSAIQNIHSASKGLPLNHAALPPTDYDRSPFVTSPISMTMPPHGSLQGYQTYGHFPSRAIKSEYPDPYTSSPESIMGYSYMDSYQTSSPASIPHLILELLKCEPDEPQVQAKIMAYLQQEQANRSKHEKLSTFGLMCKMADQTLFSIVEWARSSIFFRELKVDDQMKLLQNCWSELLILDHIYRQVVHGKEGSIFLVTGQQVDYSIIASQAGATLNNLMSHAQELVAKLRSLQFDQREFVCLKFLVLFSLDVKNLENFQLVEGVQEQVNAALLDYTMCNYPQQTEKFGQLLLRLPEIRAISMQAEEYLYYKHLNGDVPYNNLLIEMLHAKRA
row,Compound,inhibition
1,CCN(CC)C1=NC(=[N+](CC)CC)c2ccccc21,107% (active)
2,O=Cc1cn(Cc2cccc([N+](=O)[O-])c2)c2ccccc12,74.4% (active)
3,N#Cc1ccc(Cn2cc(C=O)c3ccccc32)cc1,39.1% (inactive)
4,CCN1CCN(c2cc(N3CCCC3)c([N+](=O)[O-])cc2F)CC1,51.2% (active)
5,N#CCCn1cc(C(=O)Nc2ccccc2Cl)c(-c2ccc([N+](=O)[O-])cc2)n1,57.2% (active)
6,O=C1Nc2ccccc2/C1=C/c1cnc[nH]1,14.2% (inactive)
7,Cc1ccccc1-n1c(/C=C/c2ccccn2)nc2ccccc2c1=O,49.5% (active)
8,Cc1ccc2c(C)c3ccc4ccccc4c3c[n+]2c1,99.6% (active)
9,O=[N+]([O-])c1cc(F)c(N2CCCCCC2)cc1N1CCNCC1,54.1% (active)
10,CCOC(=O)c1c(C)n(CC(O)CN2CCOCC2)c2cc(Br)c(OC)cc12 (centres undefined),57.1% (active)
11,N#CCCn1cc(C(=O)Nc2ccccc2Br)c(-c2ccc([N+](=O)[O-])cc2)n1,61.5% (active)
12,CCOC(=O)[C@]12Cc3c(cc(OC)c(OC)c3OC)[C@H]1N(C1CCCCC1)C(=O)c1ccccc12,99.8% (active)
13,COC(=O)COc1cc(C)cc2oc(=O)c3c(c12)CCCC3,46.5% (active)
14,COc1ccc2c(c1)/C(=C/c1cnc[nH]1)C(=O)N2,85.8% (active)
15,O=c1[nH]c2ccccc2n1C1CCN(Cc2ccc(-c3[nH]c4cc5ncnc5cc4nc3-c3ccccc3)cc2)CC1,64.2% (active)
16,CCOC(=O)[C@]12Cc3cc(C)ccc3[C@H]1N(C1CCCCC1)C(=O)c1ccccc12,102% (active)
17,CC1CCN(C(=O)CCl)CC1,58.2% (active)
18,COc1cccc2c1C(=O)c1c(O)c3c(c(O)c1C2=O)CC(O)(C(C)=NO)CC3OC1CC(N)C(O)C(C)O1 (centres undefined),79.4% (active)
19,NC(Cc1ccc(F)cc1)c1csc(Nc2ncccn2)n1 (centres undefined),43.3% (active)
20,CN1C(=O)C(=Cc2ccc(N3CCCCCC3)cc2)C(=O)N(C)C1=O,57% (active)
21,COc1cc2c(cc1OC)C1C(=O)c3ccc4c(c3OC1CO2)CC(C(C)C)O4 (centres undefined),71.2% (active)
22,CCOC(=O)[C@]12Cc3cc(C)ccc3[C@H]1N(C1CCCCC1)C(=O)c1cc(OC)ccc12,97.4% (active)
23,CCOC(=O)[C@]12Cc3cc(OC)ccc3[C@H]1N(C1CCCCC1)C(=O)c1ccccc12,93.3% (active)
24,CC(=O)O[C@H]1C(=O)[C@@]2(C)C([C@H](OC(=O)c3ccccc3)[C@]3(O)C[C@H](OC(=O)[C@H](O)[C@@H](NC(=O)Cc4ccccc4)c4ccccc4)C(C)=C1C3(C)C)[C@]1(OC(C)=O)CO[C@@H]1C[C@@H]2O (some centres undefined),45.2% (active)
25,COC(=O)C(C)Oc1cc(C)cc2oc(=O)c3c(c12)CCCC3 (centres undefined),63.3% (active)
26,CC(C)(C)c1ccc(CSc2cnn(C(C)(C)C)c(=O)c2Cl)cc1,99.2% (active)
27,CCOC(=O)[C@]12Cc3ccccc3[C@H]1N(C1CCCCC1)C(=O)c1cc(OC)ccc12,98% (active)
28,COC1/C=C/C=C(\C)Cc2cc(O)c(Cl)c(c2)N(C)C(=O)CC(OC(=O)C(C)C)C2(C)OC2C(C)C2CC1(O)NC(=O)O2 (centres undefined),60.1% (active)
29,N#Cc1c(Br)n(C2OC(CO)C(O)C2O)c2ncnc(N)c12 (centres undefined),77.3% (active)
